Rows were chosen to be rich in hits. Some 2.3% of all compounds tested hit in one or more screens of this group.
miR-21 reporter = qHTS Assay for Modulators of miRNAs and/orActivators of miR-21; HeLa miR-21 FLuc reporter, luciferase, 48 h; Potency, µM (titrated, usually from 38.3 µM), without a hit: at the top dose activity change, positive = activation, usual class: activators; 340,000 tested, under 10 active; AID 2288, 2010;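 note: % of control where 0% means no effect; miR-21 action dims this reporter so a rising signal means less miR-21 action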
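Using DMEM plus 10% FBS, HeLa miR-21-FLuc cells are incubated with test compounds (final up to about 40uM) for 48 hours; firefly luciferase signal is then imaged following reagent-mediated lysis.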
Nrf2 activator = qHTS of Nrf2 Activators; AREc32 ARE-luciferase reporter (MCF7-derived line), luminescence, 24 h; Potency, µM (top dose mostly 46.1 µM), for inactives: top-dose activation, hits mostly activators; 0.31% of 410,000 active; AID 624171, 2012; note: potency is the fitted concentration of half-maximal effect; % of control where 0% means no effect; nearly all actives have a fitted effect of over 65% in size
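Each well held 1000 AREc32 cells, which were incubated with compound for 24 hr at 37 deg C after overnight attachment, and ARE reporter activity was quantified by firefly luciferase luminescence.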
Nrf2 block = Nrf2 qHTS screen for inhibitors | A549 ARE-Fluc reporter, luciferase luminescence, 18-24 h | 2.1% of 360,000 active | Potency, µM (doses to about 46 µM), inactives show top-dose activity change, negative = inhibition, usual class: inhibitors; note: potency is the fitted concentration of half-maximal effect; % is set by controls: 0 for no effect and ±100 for the full control effect; nearly all actives have a fitted effect of over 60% in size
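A549 ARE_Fluc cells, 5000/well, 5% FBS OPTI-MEM; compounds in dose-response, 18-24 h at 37 °C/5% CO2; CellTiter-Fluor viability read (Ex 405/Em 525), then BugLite luciferase luminescence = Nrf2 activity.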
A549 tox = Nrf2 qHTS screen for inhibitors: counterscreen for cytotoxicity. A549 ARE-Fluc cells, CellTiter-Fluor viability, 18-24 h. Potency, µM (series often up to 46 µM), inactives show at the highest dose activity change, negative = cytotoxicity, usual class: inhibitors. 0.16% of 390,000 active. AID 504648, 2011; note: potency is the fitted concentration of half-maximal effect; % is set by controls: 0 for no effect and ±100 for the full control effect
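A549 ARE_Fluc cells in 5% FBS OPTI-MEM were exposed to compounds in concentration-response for 18-24 h at 37 deg C. Viability was read by CellTiter-Fluor fluorescence (Ex 405/Em 525) after 30 min, before the luciferase read.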
GRP78 ERSR act = qHTS for Inducers of the Endoplasmic Reticulum Stress Response (ERSR) in Human Glioma: qHTS; U87-MG GRP78 promoter luciferase reporter, 16 h; Potency, µM, inactives show at the top dose activation, usual class: activators; 0.02% of 420,000 active; AID 602332, 2012; note: potency is the fitted concentration of half-maximal effect; series mostly up to about 76 µM; % of control where 0% means no effect; nearly all actives have a fitted effect of over 35% in size
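ERSR induction read as luciferase luminescence (Bright-Glo, 10 min at room temperature) in stably transfected human U87-MG glioma cells exposed to compounds for 16 h, using GRP78 as sensor.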
Mito fusion act = qHTS Assay for Small Molecule Inhibitors of Mitochondrial Division or Activators of Mitochondrial Fusion | Potency, µM (top dose mostly 46.1 µM), without a hit: at the top dose growth rescue (activation), actives largely listed as activators | 0.23% of 320,000 active | S. cerevisiae fusion-defective mutant growth rescue, CellTiterGlo 48 h; note: potency is the fitted concentration of half-maximal effect; % of control where 0% means no effect; nearly all actives have a fitted effect of over 45% in size
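S. cerevisiae fusion-defective temperature-sensitive mutants (e.g. fzo1-1, mgm1-5) grown 48 h at 37C in YPEG (ethanol/glycerol non-fermentable) medium with 23 nl compound per well; growth rescue read as CellTiterGlo luminescence.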
* = called active by the depositor; ? = inconclusive; / = no result shown; ! = a repeat was not active; [ ] = dose if it differs, or a comment. Calls come from the whole dose curve; as a rule, active = well fitted curve in the direction sought with a large enough effect; inconclusive = small, poorly fitted or top-dose-only effect, or another doubt; inactive = no such curve, though single readings can be large; an effect the other way counts as inactive or inconclusive.

SMILES	miR-21 reporter	Nrf2 activator	Nrf2 block	A549 tox	GRP78 ERSR act	Mito fusion act
O=C(c1cc(-c2ccco2)on1)N1CCCc2ccccc21	-21%	11µM*	?	13%	-1%	11%
Cc1c(C(=O)O)c(=S)sn1CCOc1ccccc1	-3%	0%	-8%	-7%	0%	-6%
Cc1ccccc1NNC(=O)C(=O)NNc1ccccc1C	-3%	4%	-1%	5%	0%	-1%
CCc1ccc(N/C(SC)=C(/C#N)C(N)=O)cc1	-5%	7%	?	10%	11%	5%
O=C(CSc1nc2ccc([N+](=O)[O-])cc2[nH]1)NC1CCCCCC1	27%	2%	13µM*	?	-4%	11%
Cc1nc(SCC(=O)N2CCOCC2)c2c(C)c(C)sc2n1	5%	5%	-2%	1%	0%	-6%
CCN(CC)C(=O)CN(c1cc2c(cc1OC)oc1ccccc12)S(=O)(=O)c1ccccc1	0%	-1%	16µM*	?	-2%	30%
O=C1C2C=CC=CC2=NC(=S)N1CCN1CCC(=C(c2ccc(F)cc2)c2ccc(F)cc2)CC1 (stereo not drawn)	/	/	/	/	-2%	5.8µM*
Cc1cc(NC(=O)CCC(=O)N(c2ccccc2)C(C)C(=O)NC2CCCC2)no1 (stereo not drawn)	0%	0%	1%	1%	-5%	3%
CCOCCn1ccc2c(OCC(=O)Nc3ccc(OC)c(OC)c3)cccc2c1=O	/	0%	12µM*	-18%	-3%	-1%
COc1ccc2[nH]c(=O)c(CN(C(C)=O)c3ccc(C)c(C)c3)cc2c1	4%	-1%	-18%	9%	-4%	3%
OC1CCN(c2c3c(nc4cc(-c5cccc(F)c5)nn24)CCCC3)CC1	-33%	8%	23µM*	?	0%	?
COc1ccc(OC)c(NC(=O)Cc2c(C)n(C(=O)c3ccc(Cl)cc3)c3ccc(OC)cc23)c1	-1%	-1%	23µM*	-12%	/	/
CCCCCCOc1ccc(C(=O)O)cc1C#N	-23%	0%[9.22 µM]	-3%	-1%	0%	?
COC(=O)C1(C)CN(S(=O)(=O)c2ccc(C)cc2)c2cc(OC)ccc2C1=O (stereo not drawn)	2%	7%	2%	1%	-4%	14µM*
Cc1cc(-c2ccccc2)n(-c2cc(N/N=C/c3ccccc3O)ncn2)n1	21%	-1%	-13%	-8%	-8%	-1%
CCOC(=O)N1CCN(c2ncnc3c2[nH]c2ccc(F)cc23)CC1	?	3%	15µM*	-14%	-8%	6%
COc1cccc(N2CCN(CC(=O)Nc3nnc(-c4ccccc4)s3)CC2)c1	23%	2%	12µM*	-20%	-5%	16%
OC1(c2cccc(C(F)(F)F)c2)CCN(c2ncnc3c2[nH]c2ccc(F)cc23)CC1	?	-3%	12µM*	21µM*	-18%	-36%
CCCCOc1ccc(C(=O)NCC(=O)NNC(=O)C2COc3ccccc3O2)cc1 (stereo not drawn)	/	-1%	12%	-1%	3%	3%
CCCN(CCC)CCCNC(=O)c1cc2cc3ccc(Cl)cc3nc2o1	-9%	-1%	13%	5%	0%	-4%
Cc1ccccc1-c1cc(C(=O)Nc2sc(C)c(C)c2C(N)=O)c2ccccc2n1	?	3%	/	-21%	-7%	17%
CC(C)(C)C1CCC(C(=O)NNC(=O)c2ccncc2)CC1 (stereo not drawn)	/	0%	-2%	1%	-4%	-7%
CCN(CC)CCn1c2ccccc2c2cnc(N)c(C#N)c21	24%	12%	5.2µM*	?	3%	15%
O=C(c1ccco1)c1cn(CCOc2ccc(Cl)cc2)c2ccccc12	-1%	0%	5%	-1%	-5%	/
SMILES	miR-21 reporter	Nrf2 activator	Nrf2 block	A549 tox	GRP78 ERSR act	Mito fusion act
O=S(=O)(Nc1ccc(Cc2ccncc2)cc1)c1ccc(Br)cc1	8%	3%	?	-13%	-4%	5%
Cc1c(C(=S)Nc2ccccc2)cnn1-c1ccc([N+](=O)[O-])cc1	2%	-1%[9.22 µM]	23µM*	-3%	2%	-1%
CC(=O)Oc1ccc(-c2ccc(C(=O)Nc3cccc(S(=O)(=O)N4CCOCC4)c3)cc2)cc1	?	-1%	13µM*	?	-6%	0%
Cn1c(=O)n(CC(=O)NCC2CCCO2)c(=O)c2c3c(sc21)COC(C)(C)C3 (stereo not drawn)	-1%	2%	2%	-3%	-3%	-1%
CCCC(O)(c1ccc(Cl)cc1)C(CN1CCOCC1)c1ccc(Cl)cc1 (stereo not drawn)	15%	3%	18µM*	-11%	-2%	-76%
CCOC(=O)C1CCN(C(=O)Cn2ncc3c4ccccc4n(Cc4ccccc4)c3c2=O)CC1	16%	0%	-3%	0%	32µM*	/
C=CCn1c(COc2cccc(C)c2C)nnc1SCC(=O)N1CCN(c2ccccc2)CC1	28%	1%	16µM*	?	-6%	20%
CC(NC(=O)CSc1ccccc1)c1ccccc1 (stereo not drawn)	-8%	0%	3%	0%	-1%	-2%
CC(=O)c1ccc(NS(=O)(=O)c2cc3c(cc2C)N(C)CCO3)cc1	11%	0%	-29%	-18%	-4%	15%
Fc1cccc(-c2cc3nc4c(c(N5CCC6(CC5)OCCO6)n3n2)CCCC4)c1	-45%	16%	14%	-4%	5%	18%
CC1CCN(C(=O)c2cc(-c3ccco3)on2)CC1	-79%	14µM*	?	-2%	-1%	6%
O=C(CN1CCCC1)Nc1ccccc1C(=O)c1ccccc1	-5%	0%	2%	15%	-3%	-3%
O=C(NC1CCCc2ccccc21)c1cn2ccccc2n1 (stereo not drawn)	-27%	4%	20%	2%	17%	0%
CCOC(=O)C1CCN(C(=O)Cn2ncc3c4ccccc4n(Cc4ccc(F)cc4)c3c2=O)CC1	?	4%	5%	-3%	40µM*	/
CC(C)Sc1nc(N2CCOCC2)c2c(c1C#N)CC(C)(C)N(C)C2	-7%	0%	8%	11%	-4%	-1%

Screening data (PubChem)
